Reference: PubChem BioAssay AID2401 (Southern Research Specialized Biocontainment Screening …, 2010)
About 530 (24%) of roughly 2,200 compounds were called active.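 Rule for the calls: active = inhibition above a set limit at one or more concentrations of the dose series; inactive = inhibition under that limit at every dose.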 Not all results are given here. Measured potencies and affinities stand elsewhere.

Assay: S. Typhimurium nonspecific reporter signal inhibition – Salmonella Typhimurium, GFP fluorescence, counter-screen for PhoP regulon inhibitor project, dose response (AID 2401);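 note: S. typhimurium with Mg-insensitive nmpC-GFP reporter grown at 10 µM Mg2+; drop in reporter fluorescence reflects general culture growth inhibition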
Settings: 4 h; series mostly up to 150 µM

| Compound | outcome |
| --- | --- |
| CN1C(=S)N(c2ccccc2)C(=O)/C1=C/c1ccco1 | inactive |
| CCn1c(SCc2ccc(F)cc2)nc2ccccc2c1=O | inactive |
| COC(=O)c1ccc(CSc2nnnn2-c2ccccc2)o1 | inactive |
| CCc1ccc(Nc2nc(N)nc(CSc3nc4ccccc4s3)n2)cc1 | inactive |
| CCOc1ccc(CNc2ccc(N3CCCC3)cc2)cc1 | inactive |
| CCOC(=O)c1cnc2ccccc2c1Nc1ccc2c(c1)OCCO2 | inactive |
| CCOc1ccc(Nc2nc(NCCN3CCOCC3)nc(OC)n2)cc1 | inactive |
| Nc1ccc(Nc2ccccc2)c(Cl)c1 | inactive |
| Cc1cccc(Nc2nc(N)nc(CN3CCN(c4ccccc4)CC3)n2)c1 | inactive |
| C=CCN=C(NC#N)SCc1ccccc1Cl | inactive |
| Cc1ccc(NC(=O)C2CC(=O)NC(N3CCCCC3)=N2)cc1Cl (stereo not given) | inactive |
| COC(=O)N1CCN(c2ccc(Cl)c(Cl)c2)CC1 | inactive |
| O=C(COc1ncnc2sccc12)N1CCN(S(=O)(=O)c2ccc(Cl)cc2)CC1 | inactive |
| CC1CCN(C(c2cc3cc4c(cc3[nH]c2=O)OCO4)c2nnnn2CC2CCCO2)CC1 (stereo not given) | inactive |
| CCOC(=O)C[n+]1c(C)sc2ccc(OC)cc21 | inactive |
| COc1ccc(C)cc1Nc1nc(-c2c(C)[nH]c3ccccc23)cs1 | inactive |
| CCOC(=O)c1c(N)ssc1=S | inactive |
| O=c1[nH]c(NCc2ccco2)nnc1Cc1ccccc1Cl | inactive |
| N/C(=N\OC(=O)c1ccc(F)cc1)c1nonc1N | inactive |
| O=C(c1ccccc1)N1CCN(c2ccc([N+](=O)[O-])c(NCc3ccco3)c2)CC1 | inactive |
| O=C(NC(=Nc1ccccc1)N1CCOCC1)Nc1ccccc1 | inactive |
| COc1ccc(C(=O)On2c(-c3ccc(Br)cc3)nc3ccccc3c2=O)cc1 | inactive |
| Cc1cc(-c2csc(N)n2)c(C)n1-c1ccccc1 | inactive |

| Compound | outcome |
| --- | --- |
| N#CC1=C(N)N=C(SCc2cccc3ccccc23)C(C(N)=O)C12CCCCC2 (stereo not given) | inactive |
| CCCCC1CCC(C(=O)Nc2ccccc2)CC1 (stereo not given) | inactive |
| Cc1ccc(CCNC(=O)C2CCCN(S(=O)(=O)c3c(C)noc3C)C2)cc1 (stereo not given) | inactive |
| c1ccc2c(c1)ncn2CCCCOc1ccc2c(c1)CCC2 | inactive |
| O=C(c1ccc(CSc2nc3ccncc3[nH]2)cc1)N1CCN(c2cccc(Cl)c2)CC1 | inactive |
| CC(=O)N1N=C(c2ccco2)CC1c1ccc(Br)cc1 (stereo not given) | inactive |
| OCCCNc1nc(-c2ccc(Cl)cc2)nnc1-c1ccc(Br)cc1 | inactive |
| CC(C)[C@@H]1CC[C@@H](C)C[C@H]1OC(=O)C[n+]1cc(-c2ccc(Cl)cc2)n2c1CCCCC2 | inactive |
| COc1ccc(-n2c(CNc3ccc(C)cc3)nnc2SCc2ccccc2)cc1 | inactive |
| Cn1cc(-c2nnnn2-c2cccc(C(F)(F)F)c2)c(C(F)(F)F)n1 | inactive |
| CCn1c(CNC(=O)c2cccc(C)c2)nc2ccccc21 | inactive |
| COc1ccccc1-c1c(C#N)c(N)nc2c1CCc1ccccc1-2 | inactive |
| O=c1cc(Cc2ccccc2)[nH]c(=S)[nH]1 | inactive |
| CCOC(=O)Cc1ccc(NS(=O)(=O)c2ccc(SC)cc2)cc1 | inactive |
| NC1=NC(=Nc2cccc(Cl)c2)c2ccccc21 | inactive |
| C#CCOc1ccc(/C=C2\SC(=S)N(Cc3cccnc3)C2=O)cc1 | inactive |
| COCCNC(=O)c1ccc(C(=O)NCCOC)s1 | inactive |
| CC(Nc1ccc(Br)cn1)c1cc(Cl)ccc1O (stereo not given) | inactive |
| COc1ccc(/C=N/NC(=O)c2ccc3c(c2)OCCO3)cc1[N+](=O)[O-] | inactive |
| COc1cc([N+](=O)[O-])cc(/C=N/NC(=O)c2cccnc2)c1O | inactive |
| O=C(Nc1cc(C(F)(F)F)ccc1N1CCOCC1)c1ccc(Br)o1 | inactive |
| Cc1nc(N2CCN(Cc3ccc4c(c3)OCO4)CC2)nc2c1C(=O)CC(c1ccco1)C2 (stereo not given) | inactive |
| CC1CCN(S(=O)(=O)c2cccc(C(=O)N(C)C3CCS(=O)(=O)C3)c2)CC1 (stereo not given) | inactive |

| Compound | outcome |
| --- | --- |
| CN1c2ccccc2C(O)=C(C(=O)Nc2ccccc2)S1(=O)=O | inactive |
| O=C(N/N=C/c1ccc(F)cc1)c1cc(-c2ccco2)nc2ccccc12 | inactive |
| COC(=O)C1=C(C)N(C)C(=O)/C1=C\c1ccco1 | inactive |
| O=C(COc1ccccc1)NC(=S)Nc1ccc2c3c(cccc13)CC2 | inactive |
| Cc1ccc(C(=O)CSc2ncnc3sc4c(c23)CCCC4)cc1 | inactive |
| COc1ccc(N2CCN(C(=O)CN(c3cccc(Br)c3)S(C)(=O)=O)CC2)cc1 | inactive |
| O=C(/C=C/c1ccco1)Oc1cc(Br)cc(/C=N/NC(=O)c2ccccc2O)c1 | inactive |
| CCN1CCN(C(=O)c2ccc3c(=O)n(Cc4ccccc4OC)c(=S)[nH]c3c2)CC1 | inactive |
| Cc1cc(C)nc(Nc2ccc(N3CCCC3)cc2)n1 | inactive |
| O=C(NCCc1ccccc1)c1ccc2nc(-c3ccco3)c(-c3ccco3)nc2c1 | inactive |
| Clc1ccc(OCCn2ccnc2)c(Br)c1 | inactive |
| O=C(NC1CCN(C(=O)N2c3ccccc3Sc3ccccc32)CC1)c1ccco1 | inactive |
| CCn1c2ccccc2c2cc(C3N=C(N)Nc4nc5ccccc5n43)ccc21 (stereo not given) | inactive |
| O=C(CN1CCN(c2ccccn2)CC1)Nc1ccc(Oc2ccccc2)cc1 | inactive |
| COc1ccc(OC)c(C2=Nn3c(nnc3-c3cc(OC)c(OC)c(OC)c3)SC2)c1 | inactive |
| O=C1CCCc2nc(N3CCN(Cc4ccccc4)CC3)ncc21 | inactive |
| COc1ccc(Nc2sc(C(=O)Nc3cccc(Cl)c3)c(N)c2C(=O)Nc2ccccc2OC)cc1 | inactive |
| O=S(=O)(c1ccc(F)c2ccccc12)N1CCCCC1 | inactive |
| Cn1ccnc1SCC(=O)Nc1sccc1C#N | inactive |
| Cn1cc(C(CC(=O)O)C(=O)O)c2ccccc21 (stereo not given) | inactive |
| c1ccc2c(N3CCCCCC3)nc(-c3ccncc3)nc2c1 | inactive |
| CCOC(=O)c1cnc2ccc(OCC)cc2c1N1CCN(c2ccccc2)CC1 | inactive |
| Cc1ccc(NC(=O)CCCSc2nc3ccccc3[nH]2)cc1 | inactive |

| Compound | outcome |
| --- | --- |
| CCN(CCO)Cc1csc2ccccc12 | inactive |
| CC(C)CCNC(=O)C12CN(Cc3ccccc3)CC1C(c1cccc([N+](=O)[O-])c1)=NO2 (stereo not given) | inactive |
| CCCn1c(NCc2c[nH]c3ccccc23)nc2ccccc21 | inactive |
| COc1ccc(-c2cc(C(=O)Nc3ccc(S(=O)(=O)Nc4ncccn4)cc3)c3ccccc3n2)cc1 | inactive |
| Nc1nc(C2CCCCC2)cs1 | inactive |
| Clc1ccc(-n2ncc3c(NCc4cccs4)ncnc32)cc1 | inactive |
| CC(C)Cc1nc2ccc(N)cc2[nH]1 | inactive |
| COc1cccc(-c2nnc3sc(-c4ccc(C)cc4)nn23)c1 | inactive |
| Cc1nc2c(C(=O)NCCC(C)C)c[nH]n2c(=O)c1Cc1ccccc1F | inactive |
| CC(C)(C)NC(=O)CSc1nnc(-c2ccncc2)o1 | inactive |
| CCCCCCC(=O)N(O)C1CC(=O)N(c2ccc(C)cc2)C1=O (stereo not given) | inactive |
| O=C(c1ccco1)[C@@H]1[C@@H]2C(=O)N(c3ccc(F)cc3)C(=O)[C@@H]2[C@H]2C=Cc3ccccc3N21 | inactive |
| CCC(=O)NC1=C(NC(C)c2ccccc2)C(=O)c2ccccc2C1=O (stereo not given) | inactive |
| O=S(=O)(c1ccc(NC(=S)Nc2ccc3c(c2)OCO3)cc1)N1CCOCC1 | inactive |
| Nc1ccc(N(c2ccccc2)c2ccc(N)cc2)cc1 | inactive |
| CSc1nsc(SCC(=O)Nc2ccc(C(C)=O)cc2)n1 | inactive |
| O=C(Cc1cccs1)N(c1ccccc1)C1C=CS(=O)(=O)C1 (stereo not given) | inactive |
| O=C(OCC(=O)c1ccc(S(=O)(=O)N2CCCC2)cc1)C1=COCCO1 | inactive |
| NNC(=S)Nc1ccc(Cl)cc1 | inactive |
| COc1ccc2cc(C#N)c(NC(C)C)nc2c1 | inactive |
| NC(=S)c1cc2ccc(O)cc2oc1=O | inactive |
| Cc1ccc(NC(=S)NCCc2ccccc2)c(C)c1 | inactive |
| CNC(=O)CSc1nnc(-c2cccnc2)n1CCc1ccccc1 | inactive |

| Compound | outcome |
| --- | --- |
| COc1nc(N(c2ccccc2)c2ccccc2)nc(-n2ccnc2)n1 | inactive |
| COc1cc(CNc2ccc(CNc3ncn[nH]3)cc2)ccc1OCc1ccccc1 | inactive |
| CCc1cccc(NC(=O)CCCSc2nc3ccccc3[nH]2)c1 | inactive |
| CC(C)Nc1cc(C(F)(F)F)nc(-c2ccccn2)n1 | inactive |
| O=C1c2ccccc2C(=O)N1Cc1nc(-c2ccccn2)no1 | inactive |
| S=c1nc(-c2ccccc2)oc2c1CCCC2 | inactive |
| c1ccc(-c2ncnc3nc4n(c23)CCC4)cc1 | inactive |
| O=C(Nc1cccc2ccccc12)OC1C=CS(=O)(=O)C1 (stereo not given) | inactive |
| Cc1cccc(-n2c(SCC(N)=O)nc3c(c2=O)C2(CCCC2)Cc2ccccc2-3)c1 | inactive |
| COc1ccc(Nc2nc(-c3cccc([N+](=O)[O-])c3)nc3ccccc23)cc1 | inactive |
| C=CCSc1nnc(-c2ccc(Cl)cc2Cl)o1 | inactive |
| c1ccc(-c2nnc(SCCC3OCCCO3)o2)cc1 | inactive |
| COc1ccc(S(=O)(=O)n2nc(OC(=O)c3ccccc3Br)cc2N)cc1 | inactive |
| COc1ccc(N(C(=O)CCl)C(C(=O)NCCc2ccccc2)c2cccs2)cc1 (stereo not given) | inactive |
| CCC(=O)c1ccc(OCC(O)CNCc2ccc(F)cc2)cc1 (stereo not given) | inactive |
| COc1cccc(OCC(O)CN2CCN(c3ccccn3)CC2)c1 (stereo not given) | inactive |
| COc1ccc(C2=C(Nc3ccc(C)cc3)c3ccccc3C2=O)cc1 | inactive |
| COc1ccc(NC2=Nc3cccc4cccc2c34)cc1 | inactive |
| Cc1cc(Nc2ccccc2)nc2cc(O)ccc12 | inactive |
| Cc1cc(=O)oc2cc(OCC(O)CN3CCc4ccccc4C3)ccc12 (stereo not given) | inactive |
| C=CCN(C(=O)c1cccc(S(=O)(=O)N2CCN(C)CC2)c1)c1nc(-c2ccccc2)cs1 | inactive |
| O=C(O)CCc1nnc2n(Cc3ccc(F)cc3)c(=O)c3ccccc3n12 | inactive |
| Cc1nc(-c2ccccn2)sc1C(=O)Nc1ccc(F)cc1F | inactive |
